Compounds with a hit are over-represented: about 5.2% of the library has one in this group of screens.
Yeast superoxide: lowers age-related superoxide in aged yeast cells | superoxide response (% of plate mean), % at 10 µM | hit rate 0.18% among 330,000 | AID 2690 | S. cerevisiae aged cells, superoxide DHE fluorescence; hits give low values;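 active means superoxide response under a set limit, about three screen SD below normal, cut at about 65% in these data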;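 further: yeast aged for seven days with compound at 30 °C before DHE staining; 100% = average MFI of all compound-treated wells on the plate with controls excluded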
APOBEC3G inh: inhibitors of human APOBEC3G DNA deaminase. Q9HC16. recombinant A3G, ssDNA deamination FAM/TAMRA fluorescence. inhibition, % at 20 µM. hit rate 0.28% among 330,000. AID 493012;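 active means inhibition of at least 40% at 20 µM, with no more than 30% in the related APOBEC3A deaminase screen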;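 further: plate controls were DMSO wells with A3G for no effect and wells lacking A3G enzyme for full effect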
PfM18AAP inh: PfM18AAP enzyme inhibition. recombinant PfM18AAP, H-Glu-NHMec fluorogenic cleavage. hit rate 1.2% among 290,000. inhibition, % at 7.35 µM;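 active means inhibition above the campaign mean inhibition over all tested compounds plus 3 SD, cut at about 28% in these data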;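 further: 0% = plate median of test compound wells and 100% = 2 mM ZnCl2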
A3A deaminase: inhibitors of human APOBEC3A DNA deaminase; recombinant A3A, FAM/TAMRA ssDNA deamination fluorescence; inhibition, % at 20 µM; hit rate 0.41% among 330,000;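 active means at least 40% inhibition at 20 µM here, with at most 30% in a related deaminase screen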;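 further: plate controls were A3A with DMSO for no effect and wells lacking A3A enzyme for full effect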
Target sequence (P31941 whole entry, looked up): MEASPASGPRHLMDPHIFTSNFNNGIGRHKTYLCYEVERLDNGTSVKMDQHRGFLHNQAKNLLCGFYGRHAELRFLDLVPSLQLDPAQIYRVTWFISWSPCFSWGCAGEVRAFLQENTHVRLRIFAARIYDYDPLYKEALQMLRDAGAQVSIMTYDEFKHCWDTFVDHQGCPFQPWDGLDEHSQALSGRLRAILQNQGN
NRP1-CendR mod: NRP-1/CendR interaction modulation; FAM-RPARPAR peptide binding to NRP-1, fluorescence polarization; AID 602438; hit rate 0.85% among 360,000; inhibition, % at 25 µM; O14786;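 active means inhibition or corrected inhibition above about 18%, plus a signal ratio from 0.5 to 1.5, limit read from the data, passing the limit was not always enough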
ALR inh: inhibitors of human sulfhydryl oxidase ALR. purified ALR, DTT oxidation, H2O2 HRP-luminol luminescence. inhibition, % (test concentration not listed). hit rate 3.8% among 290,000;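 active means mean replicate inhibition above about 79%, with every replicate also reaching it, limit read from the data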
A3G conf: confirmation of human APOBEC3G DNA deaminase inhibitors; shares compounds with APOBEC3G inh; recombinant A3G ssDNA deaminase, UDG/FAM-TAMRA fluorescence; inhibition, % at 20 µM; hit rate 72% among 890; AID 493152;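 active means inhibition reaching a set limit in any replicate at 20 µM, the limit being 80% of the first screen's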
UDG ctr A3G: inhibits E. coli UDG, flagging false APOBEC3G inhibitors | shares compounds with APOBEC3G inh | UDG counterscreen, FAM/TAMRA oligo fluorescence | inhibition, % at 20 µM | 710 tested, under 10 active | AID 504715;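 active means compounds giving 40% or more inhibition at 20 µM in any one of the three replicates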;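 further: plate controls were DMSO wells with UDG and oligo for no effect and DMSO wells lacking both for full effect; inhibitors lower the FAM signal released by uracil excision and alkaline cleavage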
Target sequence (P12295 whole entry, looked up): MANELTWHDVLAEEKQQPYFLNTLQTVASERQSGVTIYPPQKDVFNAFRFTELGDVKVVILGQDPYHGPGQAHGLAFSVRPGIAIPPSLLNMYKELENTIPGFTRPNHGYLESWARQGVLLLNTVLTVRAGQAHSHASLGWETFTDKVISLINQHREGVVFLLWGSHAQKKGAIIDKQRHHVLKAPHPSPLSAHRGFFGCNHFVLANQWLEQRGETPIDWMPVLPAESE
Numbers without * were called inactive; ? = inconclusive; . = no result shown.

SMILES | Yeast superoxide | APOBEC3G inh | PfM18AAP inh | A3A deaminase | NRP1-CendR mod | ALR inh | A3G conf | UDG ctr A3G
CCOC(=O)c1c(NC(=O)c2ccccc2Br)sc2c1CCc1ccccc1-2 | 90.0 | 46.1* | -8.8 | 3.2 | -5.6 | -7.2 | 33.1* | -3.6
O=S(=O)(Cc1ccccc1)N=Nc1c(O)[nH]c2ccc(Br)cc12 | 98.5 | 50.9* | 0.3 | -0.9 | 14.0 | -1.8 | 68.0* | -2.5
CON(c1nc(N(C)C)nc(N(C)C)n1)S(=O)(=O)c1ccccc1Cl | 89.2 | -8.5 | -1.3 | -10.7 | 5.4 | -1.3 | . | .
CCN(CC)CC(O)Cn1c(-c2ccccc2Cl)nc2ccccc21 (stereo not given) | 100.8 | -6.8 | -8.8 | -1.5 | 2.0 | -4.3 | . | .
c1ccc(OCc2nc(-c3cccs3)no2)cc1 | 107.3 | -3.7 | 4.8 | 3.1 | 1.0 | -10.7 | . | .
Nc1cc(C(=O)c2ccccc2)ccc1[N+](=O)[O-] | 135.4 | -3.2 | -11.5 | -1.6 | 7.8 | -2.6 | . | .
C=CCn1c(-c2csc3ccccc23)n[nH]c1=S | 99.9 | 43.0* | 7.6 | 7.2 | -6.3 | 67.2 | 30.6 | .
Cc1ccc(CSC2=NCCN2C(=O)C2CC2)cc1 | 112.3 | 0.7 | 6.5 | -0.5 | -2.4 | -5.3 | . | .
Cc1nc(CC(C)C)cc(C(=O)N2CCCC(Nc3ccc(C)c(C)c3)C2)n1 (stereo not given) | 103.0 | -5.0 | 5.4 | -1.8 | 1.8 | ? | . | .
COc1cc(-c2n[nH]c(=S)n2-c2ccc(C)cc2)cc(OC)c1OC | 100.1 | 43.0* | 10.8 | -5.2 | -1.4 | 65.5 | 68.0* | -4.3
COc1ccc(C2NC(=S)N3C(c4ccc(OC)cc4)NC(=S)N23)cc1 (stereo not given) | 99.9 | 44.9* | 13.5 | -3.0 | -4.0 | . | 34.2* | -2.9
C=CCn1c(-c2ccc([N+](=O)[O-])cc2)n[nH]c1=S | 104.8 | 45.4* | 18.4 | -5.8 | -9.3 | 17.1 | 78.1* | 0.4
O=C(O)c1ccccc1/C=N/NC(=O)c1cc(-c2ccco2)nc2ccccc12 | 122.8 | 75.8 | 11.0 | 76.5 | -54.6 | -1.4 | . | .
COc1cc(C(=S)N2CCN(C(c3ccccc3)c3ccccc3)CC2)cc(OC)c1O | 100.8 | 42.5* | 23.2 | -5.4 | -7.8 | -5.6 | 18.5 | 1.6
Cc1ccc(CSCC(=O)N(C)CC(=O)Nc2ccc(Br)cc2C)cc1 | 105.9 | 0.0 | . | 30.3 | 7.0 | -1.1 | . | .
CN(C)CCCNC(=O)C[C@H]1C[C@H](C(=O)N2CCOCC2)[C@@]2(C)c3[nH]c4cc(CCC(=O)N(C)C)ccc4c3CCN2C1=O | 95.2 | -2.6 | . | 1.0 | 2.6 | . | . | .
CC(C)(C)c1csc(SCC(=O)Nc2ccc(Cl)cn2)n1 | 96.7 | -2.7 | -3.6 | -0.7 | 5.7 | -4.8 | . | .
Nc1cc(S(=O)(=O)Nc2ccc(Cl)cc2)ccc1N1CCOCC1 | 109.5 | 45.7* | 3.8 | 2.4 | 3.0 | 39.4 | 16.8* | -3.9
Cc1cccc(-n2c(-c3ccco3)n[nH]c2=S)c1 | 92.7 | 53.6* | 12.2 | -2.0 | 1.4 | 85.9* | 60.4* | -4.4
CCOCC(=O)Nc1nnc(COc2ccc(Cl)cc2)s1 | 111.9 | 41.1* | -2.3 | 2.2 | 3.3 | -8.0 | 20.4* | -2.8
CC1(C)Cc2nc3nc(SCC(=O)NCCc4ccccc4)n(-c4ccccc4)c(=O)c3cc2CO1 | 105.2 | -6.8 | -2.5 | 1.9 | 3.2 | -18.4 | . | .
COc1cc(/C=N/NC(=O)Cc2ccc(Br)cc2)cc(OC)c1O | 88.2 | 0.9 | 5.2 | 5.7 | 1.2 | 22.8 | . | .
CC1CCC2(CC1)NC(=S)N(C(C)(C)C)N2 (stereo not given) | 89.2 | 51.1* | -12.2 | 2.3 | 3.6 | 2.8 | 23.7* | -2.8
Cc1cccc(C2NC(=O)c3ccccc3O2)c1 (stereo not given) | 94.8 | -3.5 | -5.2 | -5.7 | -9.6 | 2.1 | . | .
CCn1c(-c2cccc(Cl)c2)n[nH]c1=S | 105.1 | 46.8* | 27.8 | -4.7 | 2.9 | 48.0 | 77.2* | -3.2
Clc1ccc(N/N=C/c2cccnc2)cc1 | 161.0 | 40.0* | 3.8 | -0.6 | -8.8 | 99.0* | -0.5 | 1.4
CCOCCCNC(=O)C1CCN(S(=O)(=O)N2CC(C)CC(C)C2)CC1 (stereo not given) | 79.6 | -4.9 | -1.9 | 1.7 | -10.3 | -3.2 | . | .
